Records with an inconclusive call do not appear. The source made the active and inactive calls. Unless noted, the call rests on the fitted dose curve; in most records, active means well fitted curve in the direction sought with a large enough effect in the repeat runs; inconclusive means weak or mixed curves; inactive means no such curve, though single readings can be large; an effect the other way counts as inactive or inconclusive.
Assays:
[1] = qHTS assay to identify small molecule agonists of the sonic hedgehog signaling (Shh) pathway (AID 1259368; calls by dose curve;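 further: NIH/3T3-derived 3T3Gli1-Luc cells carrying a stable Gli1-driven firefly luciferase reporter; series mostly up to about 92 µM; nearly all actives have a fitted effect of over 15% in size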)
Outline: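 3T3Gli1-Luc (NIH/3T3 clone, stable Gli1-Luc); 4 hr pre-incubation, then cpd in DMSO 24 hr, 37 C/5% CO2; luciferase reagent 30 min RT; luminescence.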

[2] = qHTS assay to identify small molecule antagonists of the sonic hedgehog signaling (Shh) pathway (AID 1259369; calls by dose curve; further: nearly all actives have a fitted effect of over 45% in size)
Outline: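 3T3Gli1-Luc, conditioned-medium-stimulated, 24hr cpd, 37C/5% CO2; Gli1-driven firefly Luc luminescence after 30min RT with luciferase reagent. Cells plated 4hr before cpd.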

[3] = qHTS assay to identify small molecule agonists of the estrogen receptor beta (ER-beta) signaling pathway - cell viability counter screen (AID 1259380); further: nearly all actives have a fitted effect of over 30% in size
Outline: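 HEK293T ER-beta-UAS-bla; 2% CS-FBS; 6 hr pre-plate, 16 hr cpd at 37C/5% CO2; LiveBLAzer read first, then CellTiter-Glo 30 min RT, luminescence.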

[4] = qHTS assay to identify small molecule antagonists of the estrogen receptor beta (ER-beta) signaling pathway - cell viability counter screen (AID 1259382); further: series mostly up to about 92 µM; nearly all actives have a fitted effect of over 55% in size
Outline: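 Cells: ER-beta-UAS-bla HEK293T, 2,000/well, 2% CS-FBS, 6 hr settle. Cpd + E2 (1nM final), 16 hr, 37C/5% CO2. Bla FRET substrate 2 hr RT, then CellTiter-Glo 30 min RT, luminescence.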

[5] = target: Estrogen receptor (Homo sapiens) (UniProt P03372); assay: qHTS assay to identify small molecule agonists of the estrogen receptor alpha (ER-alpha) signaling pathway in the presence of an antagonist (AID 1259383; calls by dose curve; further: top concentration of the series differs between compounds; nearly all actives have a fitted effect of over 15% in size)
Outline: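 VM7Luc4E2, endog. ER-alpha + 4×ERE-luc; charcoal-stripped FBS, phenol red-free, 5 d; 24hr plating; +10.0nM ICI-182,780 (final); cpds 15 conc, 22hr, 37C/5% CO2; ONE-Glo luminescence.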

[6] = qHTS assay to identify small molecule agonists of the estrogen receptor alpha (ER-alpha) signaling pathway in the presence of an antagonist - cell viability counter screen (AID 1259386);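 further: series mostly up to about 92 µM; cells exposed to compounds for 22 h at 37 °C before the viability read; nearly all actives have a fitted effect of over 30% in size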
Outline: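 VM7Luc4E2, stripped-serum pre-culture 5 d; 24hr plating; +ICI-182,780 10.0nM final; cpds 15 conc, 22hr, 37C/5% CO2; CellTiter-Fluor added at 21hr, fluorescence 1hr later.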

[7] = target: Progesterone receptor (Homo sapiens) (UniProt P06401); assay: qHTS assay to identify small molecule agonists of the progesterone receptor (PR) signaling pathway (AID 1346784; calls by dose curve; further: nearly all actives have a fitted effect of over 30% in size)
Outline: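 Cells (PR-UAS-bla HEK 293T, GripTite) were plated in assay medium containing 2% charcoal-stripped FBS and incubated 6 hr. Test compounds in DMSO were added for 16 hr at 37C. FRET substrate was then loaded for 2 hr at room temperature before fluorescence reading.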

[8] = target: Progesterone receptor (Homo sapiens) (UniProt P06401); assay: qHTS assay to identify small molecule antagonists of the progesterone receptor (PR) signaling pathway (AID 1346795; active means well fitted inhibition curve with a large enough effect in the signal ratio in the repeat runs, not every such curve was filed as active; the % refers to the signal ratio)
Outline: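 Antagonist mode: compounds tested against 1 nM (final) promegestone stimulation in HEK293T cells expressing PR-UAS-bla reporter, 16 hr at 37C, 5% CO2; beta-lactamase activity detected via B/G FRET substrate after 2 hr at room temperature.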

[9] = qHTS assay to identify small molecule antagonists of the progesterone receptor (PR) signaling pathway - cell viability counter screen (AID 1346798); further: series mostly up to about 92 µM; nearly all actives have a fitted effect of over 50% in size
Outline: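 Counter screen for cytotoxicity: viability of PR-UAS-bla HEK293T cells was measured with CellTiter-Glo luminescence following 16 hr compound exposure in the presence of R5020.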

[10] = qHTS assay to identify small molecule agonists of the progesterone receptor (PR) signaling pathway - cell viability counter screen (AID 1346799; calls by dose curve; further: nearly all actives have a fitted effect of over 45% in size)
Outline: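 Cells (PR-UAS-bla HEK293T) are plated at 3,000/well in 2% charcoal-stripped FBS medium, rested 6 hr, dosed and incubated 16 hr at 37C. CellTiter-Glo is then added and luminescence measured after 30 min at room temperature.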

[11] = qHTS assay to identify small molecule antagonists of the TGF-beta/Smad signaling pathway - cell viability counter screen (AID 1346824); further: nearly all actives have a fitted effect of over 50% in size
Outline: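 SBE-bla HEK 293T cells, incubated overnight, then compound plus 0.25 ng/mL TGF-beta1 (stock added) for 5 hr at 37 C. Viability was read in the same wells by CellTiter-Glo luminescence after 30 min at room temperature.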

[12] = qHTS assay to identify small molecule agonists of the TGF-beta/Smad signaling pathway - cell viability counter screen (AID 1346829); further: top concentration of the series differs between compounds; nearly all actives have a fitted effect of over 45% in size
Outline: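 Compound-treated SBE-bla HEK 293T cells (5 hr, 37 C) were assessed for viability with CellTiter-Glo in parallel with the reporter read.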

[13] = qHTS assay to identify small molecule agonists of the TGF-beta/Smad signaling pathway (AID 1346859; active means well fitted activation curve with a large enough effect in the signal ratio in the repeat runs, not every such curve was filed as active; the % refers to the signal ratio; further: series mostly up to about 77 µM)
Outline: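 Reporter line: HEK 293T with stably integrated SBE-controlled beta-lactamase. Compound exposure lasts 5 hr at 37 C and 5% CO2; substrate loading follows for 2 hr at room temperature, with emission read at 460 and 530 nm.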

[14] = target: Thyrotropin-releasing hormone receptor (Homo sapiens) (UniProt P34981); assay: qHTS assay to identify small molecule antagonists of the thyrotropin-releasing hormone receptor (TRHR) signaling pathway (AID 1346877; active means well fitted inhibition curve with a large enough effect in the repeat runs, not every such curve was filed as active; further: series mostly up to about 51 µM)
Outline: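 Intracellular calcium fluorescence, read kinetically every second over 3 min, reports TRH-evoked signalling in HEK293 cells carrying TRHR. Test compounds were added 5 min ahead of a 1 nM TRH challenge.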

[15] = target: Estrogen receptor beta (Homo sapiens) (UniProt Q92731); assay: qHTS assay to identify small molecule agonists of the estrogen receptor beta (ER-beta) signaling pathway (AID 1259377; active means well fitted activation curve with a large enough effect in the signal ratio in the repeat runs, not every such curve was filed as active; the % refers to the signal ratio)
Outline: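 Agonist mode cell assay in GripTite HEK293T cells expressing an ER-beta fusion that drives beta-lactamase from an Upstream Activator Sequence; 16 hr compound exposure at 37C, then 2 h LiveBLAzer B/G FRET substrate at room temperature, fluorescence read-out.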

[16] = target: Estrogen receptor beta (Homo sapiens) (UniProt Q92731); assay: qHTS assay to identify small molecule antagonists of the estrogen receptor beta (ER-beta) signaling pathway (AID 1259378; active means well fitted inhibition curve with a large enough effect in the signal ratio in the repeat runs, not every such curve was filed as active; the % refers to the signal ratio)
Outline: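 ER-beta-UAS-bla HEK293T cells in 2% charcoal-stripped FBS medium treated with compound plus 1nM final 17-beta-estradiol for 16 hr at 37C. Beta-lactamase reporter read by FRET substrate fluorescence after 2 hours at room temperature.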

[17] = qHTS assay to identify small molecule agonists of the androgen receptor (AR) signaling pathway in the presence of an antagonist - cell viability counter screen (AID 1259379);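 further: MDA-kb2 human breast cancer cells carrying an MMTV luciferase reporter; series mostly up to about 92 µM; nearly all actives have a fitted effect of over 25% in size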
Outline: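 Cells: MDA-kb2 (MMTV-luc, AR and GR elements), 3,000/well, 5 hr settle. Added: nilutamide 3.0uM final, then compounds (15 conc.). Incubation: 16 hr, 37C, no CO2. Read-out: CellTiter-Fluor, 1 hr, fluorescence.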

[18] = qHTS assay to identify small molecule agonists or antagonists of the thyroid stimulating hormone receptor (TSHR) signaling pathway - wild type cell line counter screen (AID 1259384; calls by dose curve)
Outline: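 Wild-type Hek293 cells, 800/well, 18 h at 37C, then compound with Ro20-1724 for 30 min RT. cAMP by HTRF (cAMP-d2/anti-cAMP cryptate), 1 h RT, fluorescence read. 15 concentrations, triplicates.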

[19] = target: Thyrotropin receptor (Homo sapiens) (UniProt P16473); assay: qHTS assay to identify small molecule antagonists of the thyroid stimulating hormone receptor (TSHR) signaling pathway (AID 1259385; calls by dose curve; further: nearly all actives have a fitted effect of over 20% in size)
Outline: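 TSHR-HEK293 cells (800/well) plated 18 h, then compounds with Ro20-1724 and TSH at 1.5 ng/mL final, 30 min at room temperature. cAMP quantified by HTRF (cAMP-d2/anti-cAMP-cryptate, 1 h); 15 concentrations in triplicate.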

Measured: Potency

Thyrotropin-releasing hormone receptor (Homo sapiens), sequence (P34981 whole entry, looked up): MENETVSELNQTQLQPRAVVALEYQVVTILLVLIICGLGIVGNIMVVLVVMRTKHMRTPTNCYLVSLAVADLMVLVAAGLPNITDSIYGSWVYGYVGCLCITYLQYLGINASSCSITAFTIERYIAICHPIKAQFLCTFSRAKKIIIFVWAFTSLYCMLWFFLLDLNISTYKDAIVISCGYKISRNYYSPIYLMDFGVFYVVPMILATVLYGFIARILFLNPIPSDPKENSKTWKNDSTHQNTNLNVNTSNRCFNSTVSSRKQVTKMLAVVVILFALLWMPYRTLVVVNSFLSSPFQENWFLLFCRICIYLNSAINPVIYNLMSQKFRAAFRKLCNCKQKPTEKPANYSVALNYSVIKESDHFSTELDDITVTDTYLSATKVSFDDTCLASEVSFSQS
Estrogen receptor beta (Homo sapiens), sequence (Q92731 whole entry, looked up, the tested form may be a part): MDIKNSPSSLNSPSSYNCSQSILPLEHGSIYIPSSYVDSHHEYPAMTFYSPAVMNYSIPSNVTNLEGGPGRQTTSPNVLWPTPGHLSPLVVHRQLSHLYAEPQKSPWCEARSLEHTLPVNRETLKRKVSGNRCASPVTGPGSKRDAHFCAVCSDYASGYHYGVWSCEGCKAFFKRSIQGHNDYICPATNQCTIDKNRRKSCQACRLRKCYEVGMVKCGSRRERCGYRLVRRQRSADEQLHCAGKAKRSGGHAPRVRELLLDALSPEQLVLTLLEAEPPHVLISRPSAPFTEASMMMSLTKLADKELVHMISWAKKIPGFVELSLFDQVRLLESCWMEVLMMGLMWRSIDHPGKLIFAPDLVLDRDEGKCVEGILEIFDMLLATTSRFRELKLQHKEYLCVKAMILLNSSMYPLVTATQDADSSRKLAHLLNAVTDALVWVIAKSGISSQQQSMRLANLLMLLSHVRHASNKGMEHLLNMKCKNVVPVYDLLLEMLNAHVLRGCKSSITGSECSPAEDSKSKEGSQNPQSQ
Thyrotropin receptor (Homo sapiens), sequence (P16473 whole entry, looked up): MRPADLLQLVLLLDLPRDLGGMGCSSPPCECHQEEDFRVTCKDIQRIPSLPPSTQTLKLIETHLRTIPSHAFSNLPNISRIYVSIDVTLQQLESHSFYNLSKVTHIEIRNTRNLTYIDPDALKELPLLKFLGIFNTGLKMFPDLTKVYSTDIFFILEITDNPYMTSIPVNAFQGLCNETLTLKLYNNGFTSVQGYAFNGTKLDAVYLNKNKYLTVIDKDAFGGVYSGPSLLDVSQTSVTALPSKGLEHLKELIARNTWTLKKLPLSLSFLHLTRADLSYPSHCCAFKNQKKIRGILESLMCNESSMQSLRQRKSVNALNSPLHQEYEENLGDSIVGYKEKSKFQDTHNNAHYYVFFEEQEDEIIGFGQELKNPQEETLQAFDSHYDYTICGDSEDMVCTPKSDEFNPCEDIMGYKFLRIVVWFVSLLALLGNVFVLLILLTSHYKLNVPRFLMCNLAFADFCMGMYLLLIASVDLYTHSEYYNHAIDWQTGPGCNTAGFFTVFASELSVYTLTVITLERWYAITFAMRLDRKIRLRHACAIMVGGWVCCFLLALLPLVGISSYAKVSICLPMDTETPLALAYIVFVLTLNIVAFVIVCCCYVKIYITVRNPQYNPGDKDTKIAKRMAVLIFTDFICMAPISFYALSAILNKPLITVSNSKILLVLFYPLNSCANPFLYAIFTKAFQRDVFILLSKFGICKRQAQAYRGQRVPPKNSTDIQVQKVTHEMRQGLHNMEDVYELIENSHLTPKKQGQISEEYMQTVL
Progesterone receptor (Homo sapiens), sequence (P06401 whole entry, looked up): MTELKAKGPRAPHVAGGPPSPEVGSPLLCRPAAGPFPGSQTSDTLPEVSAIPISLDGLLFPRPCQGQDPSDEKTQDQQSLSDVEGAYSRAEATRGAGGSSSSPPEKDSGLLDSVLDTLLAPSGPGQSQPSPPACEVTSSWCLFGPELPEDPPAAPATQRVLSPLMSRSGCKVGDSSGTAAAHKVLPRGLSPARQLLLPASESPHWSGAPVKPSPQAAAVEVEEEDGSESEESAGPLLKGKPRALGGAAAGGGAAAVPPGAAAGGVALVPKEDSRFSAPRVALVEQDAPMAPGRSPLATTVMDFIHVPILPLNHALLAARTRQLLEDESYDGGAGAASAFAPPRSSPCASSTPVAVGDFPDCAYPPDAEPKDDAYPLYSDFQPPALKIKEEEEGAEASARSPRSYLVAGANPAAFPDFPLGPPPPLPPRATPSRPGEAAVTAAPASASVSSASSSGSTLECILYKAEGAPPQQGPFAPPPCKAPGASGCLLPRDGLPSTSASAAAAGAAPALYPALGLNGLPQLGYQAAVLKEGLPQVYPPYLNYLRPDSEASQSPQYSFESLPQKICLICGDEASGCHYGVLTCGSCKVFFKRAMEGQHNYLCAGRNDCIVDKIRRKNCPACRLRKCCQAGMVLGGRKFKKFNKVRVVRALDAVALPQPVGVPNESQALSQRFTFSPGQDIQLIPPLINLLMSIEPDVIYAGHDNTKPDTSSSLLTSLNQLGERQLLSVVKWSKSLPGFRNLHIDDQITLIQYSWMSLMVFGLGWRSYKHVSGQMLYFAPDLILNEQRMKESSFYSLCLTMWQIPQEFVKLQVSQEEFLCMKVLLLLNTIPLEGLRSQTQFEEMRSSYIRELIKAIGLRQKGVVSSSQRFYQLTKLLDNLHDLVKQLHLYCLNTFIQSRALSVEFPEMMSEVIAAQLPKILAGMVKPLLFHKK
Estrogen receptor (Homo sapiens), sequence (P03372 whole entry, looked up): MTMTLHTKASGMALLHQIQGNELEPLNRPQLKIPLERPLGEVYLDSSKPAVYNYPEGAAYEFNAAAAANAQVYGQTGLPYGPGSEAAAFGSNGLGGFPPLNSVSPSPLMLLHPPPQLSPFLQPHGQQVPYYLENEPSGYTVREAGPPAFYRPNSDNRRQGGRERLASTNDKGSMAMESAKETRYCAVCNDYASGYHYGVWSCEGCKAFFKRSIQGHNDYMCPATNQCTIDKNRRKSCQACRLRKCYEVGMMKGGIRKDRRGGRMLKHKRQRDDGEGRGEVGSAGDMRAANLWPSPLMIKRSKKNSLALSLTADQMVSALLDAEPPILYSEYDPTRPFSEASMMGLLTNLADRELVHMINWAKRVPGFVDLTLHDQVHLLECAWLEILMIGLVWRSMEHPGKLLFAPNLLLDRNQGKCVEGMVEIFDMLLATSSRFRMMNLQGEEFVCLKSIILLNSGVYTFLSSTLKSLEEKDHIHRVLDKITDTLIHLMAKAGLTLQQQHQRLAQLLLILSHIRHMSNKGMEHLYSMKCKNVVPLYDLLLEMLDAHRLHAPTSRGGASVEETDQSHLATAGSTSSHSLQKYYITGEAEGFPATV

COc1ccc(S(=O)(=O)N2c3ccc(Cl)cc3[C@@](O)(c3ccccc3Cl)[C@H]2C(=O)N2CCC[C@@H]2C(N)=O)cc1OC
inactive: [1] | [2] | [3] | [4] | [5] | [6] | [7] | [8] | [9] | [10] | [11] | [12] | [13] | [14]

CCCCCCCCCCl
inactive: [1] | [15] | [16] | [17] | [3] | [4] | [18] | [19] | [6] | [7] | [8] | [9] | [10] | [11] | [12] | [13] | [14]

CC1=C(C(=O)O)N2C(=O)[C@@H](NC(=O)[C@H](N)c3ccc(O)cc3)[C@H]2SC1
inactive: [1] | [15] | [16] | [17] | [4] | [18] | [6] | [7] | [10] | [11] | [12] | [13]

CC1(C)S[C@@H]2[C@H](N=CN3CCCCCC3)C(=O)N2[C@H]1C(=O)O
inactive: [1] | [15] | [16] | [17] | [3] | [4] | [5] | [18] | [19] | [6] | [7] | [8] | [9] | [11] | [12] | [13] | [14]

NCCN1CCOCC1
inactive: [1] | [15] | [16] | [17] | [3] | [4] | [18] | [19] | [6] | [7] | [8] | [9] | [10] | [11] | [12] | [13] | [14]

CCCCCCCCC1CCC(=O)O1 (stereo not given)
inactive: [1] | [15] | [16] | [17] | [3] | [4] | [5] | [18] | [19] | [6] | [7] | [8] | [9] | [10] | [11] | [12] | [13] | [14]

O=C1O[C@@H]2[C@@H](O)[C@H](O)O[C@@H]2[C@H]1O
inactive: [1] | [15] | [16] | [3] | [4] | [5] | [18] | [19] | [6] | [7] | [8] | [9] | [10] | [11] | [12] | [13] | [14]

CCN1CCc2nc(N)oc2CC1
inactive: [1] | [15] | [16] | [17] | [3] | [4] | [5] | [18] | [19] | [6] | [7] | [8] | [9] | [10] | [11] | [12] | [13] | [14]

Source: PubChem BioAssay (Tox21)
